Screens (PubChem BioAssay)
L major viab – reduces viability of Leishmania major promastigotes; resazurin fluorescence viability; 200,000 compounds, 9% hits; inhibition, % at 10 µM; in the data active means inhibition above about 50%;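 further: promastigotes grown with compound for 44 hours at 28 °C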
ROMK mod – modulates human ROMK potassium channel activity; P48048; Tet-inducible ROMK, thallium flux fluorescence; actives lie on both sides; B-score at 10 µM; 130,000 compounds, 2% hits; AID 1918;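 active means signal ratio slope over the read window, or its plate-corrected B-score, at least 3 SD from the plate mean, either direction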;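 further: B-score of the F/F0 ratio slope over 7 to 12 s after thallium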
bCat KO growth – beta-catenin-lacking colon tumor cell growth suppression. HCT116 beta-catenin knockout viability, CellTiter-Glo, 60 h; hits give low values. viability, % at 10 µM. 140,000 compounds, 1.5% hits. AID 818;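 active means viability at or under a set limit, the compound median less 4 SD, cut at about 6% in these data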;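 further: 0% = Hyamine 1622 control at 20 µM and 100% = untreated cell control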
INS promoter inh – TRM-6 insulin promoter activity inhibition; TRM-6 cells (human fetal islet line), insulin promoter-eGFP reporter, imaging; reporter expression induced with tamoxifen; inhibition, % at 2 µM; 130,000 compounds, 0.9% hits; AID 1273;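 active means inhibition above the mean plus 3 SD, with well images judged a real hit on visual review, cut at about 60% in these data, passing the limit was not always enough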
p97 ATPase inh – inhibitors of human p97 ATPase; recombinant p97 ATPase, Kinase-Glo ATP luminescence, 3 h; inhibition, % at 8 µM; 220,000 compounds, 0.42% hits; P55072; in the data active means inhibition above about 15%;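 further: 0% = DMSO vehicle and 100% = wells lacking enzyme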
Target sequence (P55072 whole entry, looked up): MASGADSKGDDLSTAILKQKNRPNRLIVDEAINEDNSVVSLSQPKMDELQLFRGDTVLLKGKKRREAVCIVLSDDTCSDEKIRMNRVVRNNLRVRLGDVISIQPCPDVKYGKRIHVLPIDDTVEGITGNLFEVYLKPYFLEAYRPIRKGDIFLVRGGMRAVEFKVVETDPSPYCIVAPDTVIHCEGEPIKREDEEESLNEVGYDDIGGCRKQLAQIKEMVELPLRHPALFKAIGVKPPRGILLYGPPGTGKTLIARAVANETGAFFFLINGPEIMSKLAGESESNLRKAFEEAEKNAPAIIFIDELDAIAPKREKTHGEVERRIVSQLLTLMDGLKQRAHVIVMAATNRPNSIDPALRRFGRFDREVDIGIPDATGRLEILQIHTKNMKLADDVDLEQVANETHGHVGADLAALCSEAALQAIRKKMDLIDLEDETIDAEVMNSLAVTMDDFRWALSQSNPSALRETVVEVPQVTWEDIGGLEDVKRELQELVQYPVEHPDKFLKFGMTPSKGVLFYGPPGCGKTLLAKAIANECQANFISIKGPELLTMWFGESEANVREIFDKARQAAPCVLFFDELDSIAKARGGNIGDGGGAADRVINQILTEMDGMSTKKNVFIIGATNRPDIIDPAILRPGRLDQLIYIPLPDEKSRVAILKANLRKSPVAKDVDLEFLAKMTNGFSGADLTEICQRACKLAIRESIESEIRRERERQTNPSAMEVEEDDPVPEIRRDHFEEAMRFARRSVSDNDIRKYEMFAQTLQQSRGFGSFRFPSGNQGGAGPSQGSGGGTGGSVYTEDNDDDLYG
PTEN del growth – growth suppressors of cells with PTEN tumor suppressor deletion. HCT116 PTEN-null viability, CellTiter-Glo, 60 h; hits give low values. viability, % at 10 µM. 140,000 compounds, 1.2% hits. AID 827;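 active means viability at or below a set limit, 4 SD under the median of all tested compounds, cut at about 3.7% in these data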;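 further: PTEN knockout HCT116 line with beta catenin targeted HCT116 as companion control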
* = called active by the depositor; nt = not tested or not shown. An excerpt weighted towards active compounds, which were near 10% of everything screened.

SMILES	L major viab	ROMK mod	bCat KO growth	INS promoter inh	p97 ATPase inh	PTEN del growth
Cc1cc(/C=N\NC(=O)CC(=O)NC2CCCCC2)c(C)n1-c1cccc(Cl)c1Cl	95*	0.56	76	33	3	80
CC(C)CN1C(=S)SC(C)(C)C1n1oc(=O)n(-c2ccc(Cl)cc2)c1=O (centres undefined)	15	-0.37	2.3*	-8	6	0.8*
CC1CN(CCCOc2ccc([N+](=O)[O-])cc2)CC(C)O1 (centres undefined)	91*	0.0082	93	14	0	90
COc1ccccc1N(CN1CCCC1=O)C(=O)COc1ccccc1	-5	nt	90	nt	2	96
Cn1c(=O)c2c(nc(CN3CCN(C(c4ccccc4)c4ccccc4)CC3)n2CC(N)=O)n(C)c1=O	9	-0.84	72	-8	2	76
Cc1ccc(NC(=O)N2CCN(c3ncccc3C(F)(F)F)CC2)cc1	nt	nt	nt	nt	-1	nt
COCCNC(=O)C(NC(=O)C1CCC(C)CC1)C(C)C (centres undefined)	5	-0.33	nt	nt	5	nt
Cc1ccc(C)c(NS(=O)(=O)c2cc(C(=O)Nc3cccc(N(C)S(C)(=O)=O)c3)ccc2C)c1	90*	nt	91	-54	-2	101
Cn1c(=O)n(C)c2cc([N+](=O)[O-])c(N3CCN(C(=O)C(C)(C)C)CC3)cc21	2	-0.085	nt	71*	6	nt
Cc1cc(C)c(NC(N)=S)c(C)c1	nt	0.00079	nt	nt	-3	nt
C=CCN1C(=O)C(O)(CC(=O)c2ccco2)c2cc(Br)ccc21 (centres undefined)	14	0.57	nt	nt	8	nt
CC1CCc2c(sc3ncn(Cc4ccc(C(=O)O)cc4)c(=O)c23)C1 (centres undefined)	-4	0.036	nt	nt	15*	nt
CC1CN(C(=O)CCc2ccccc2)C(C)CN1C(=O)CCc1ccccc1 (centres undefined)	18	nt	91	8	-2	87
O=C1C(=O)N(Cc2ccccc2)C(=O)N1CCOc1ccccc1	-1	-0.043	nt	nt	2	nt
CSC1=NCCN1S(=O)(=O)c1ccc(C)cc1	-5	0.65	nt	79*	7	nt
C[C@@H]1CN(C2CCN(Cc3nc(CC4CC4)no3)CC2)C[C@H](C)O1	86*	nt	nt	-43	3	nt
O=C(c1sc2ccccc2c1Cl)N(Cc1ccccc1)C1CCS(=O)(=O)C1 (centres undefined)	46	nt	69	8	-2	59
Cc1ccc(-c2nc(NC(=O)c3nn(C)cc3[N+](=O)[O-])sc2C)cc1C	6	0.27	1.6*	-137	-3	1.4*
CC1=C(C(=O)Nc2nc3ccccc3s2)C(c2ccco2)C(C#N)=C(SCC(=O)NC2CCCCC2)N1 (centres undefined)	73*	0.046	59	21	7	57
COc1cc2nc(C3CCC3)nc(N3CCN(c4ccccc4OC)CC3)c2cc1OC	58*	1.4	69	0	-3	51
O=C(CSc1ccc(Cl)cc1)N1CCN(c2ncc(C(F)(F)F)cc2Cl)CC1	-4	nt	84	-45	0	93
CCCOC1CCCN(Cc2nc(-c3ccc(C(=O)OC)cc3)no2)C1 (centres undefined)	nt	nt	nt	nt	-6	nt
COc1ccc(C(=O)NNC(=S)NC(=O)/C=C/c2cccs2)cc1	15	3.7*	nt	63	5	nt
O=C(CCNS(=O)(=O)c1cccs1)NCc1ccccc1	0	-0.57	82	15	2	100
Cc1cccc(C(=O)NC(=S)N2CCN(C(=S)NC(=O)c3cccc(C)c3)CC2)c1	73*	1.4	74	14	-7	66
SMILES	L major viab	ROMK mod	bCat KO growth	INS promoter inh	p97 ATPase inh	PTEN del growth
c1cncc(C(c2nnnn2C2CCCC2)N2CCN(Cc3ccc4c(c3)OCO4)CC2)c1 (centres undefined)	91*	-0.71	91	-119	1	100
Fc1ccc(CNc2nc(-c3ccccc3)nc3ccccc23)cc1	69*	0.71	nt	0	9	nt
CN(CCO)CCC(=O)NC1(C)CS(=O)(=O)CC1S(=O)(=O)O (centres undefined)	nt	nt	nt	nt	5	nt
CCCOc1ccc2ccccc2c1/C=N/n1c(C)nnc1-n1nc(C)cc1C	51*	nt	23	-31	-5	22
CCn1c(=O)c([N+](=O)[O-])c(NCCc2ccccc2)c2ccccc21	100*	nt	81	4	4	75
CC(C)(C)c1ccc(SCCc2ccccn2)cc1	nt	nt	nt	nt	-9	nt
CC(NC(=O)CCc1ccc(S(=O)(=O)NC2CCCCC2)cc1)c1ccccc1 (centres undefined)	96*	nt	83	-70	1	83
Cc1ccc(NC(=O)COC(=O)C2CCC(=O)N2)c([N+](=O)[O-])c1 (centres undefined)	-2	0.3	nt	-24	3	nt
CCOC(=O)c1c(C)[nH]c(C)c1C(=O)COC(=O)c1cc2ccccc2cc1OC	64*	nt	79	41	3	72
C/C(Cn1cnc([N+](=O)[O-])n1)=N\NC(=O)c1ccccc1	-4	0.48	92	18	3	97
COc1ccc(-c2nnc(SCc3nnc(-c4ccccc4)o3)n2-c2ccccc2)cc1	3	nt	76	14	6	77
Cc1ccoc1C(=O)NCCNc1ccc(Cl)cc1[N+](=O)[O-]	83*	0.27	92	-14	2	87
Cn1cc(CN2CCN(c3cnccn3)CC2)c(-c2cccc(Cl)c2)n1	27	nt	nt	nt	2	nt
O=C(Nc1ccc(Cl)cc1)N1CCCN(Cc2ccccc2F)C1	57*	-1.1	61	1	1	60
O=C(CNC(=S)N(Cc1ccccc1)Cc1cccs1)NCc1ccc(F)cc1	20	-0.56	nt	0	-7	nt
Clc1ccc(CO/N=C2\CCCc3nonc32)cc1	-7	-1.3	89	0	-3	81
Cc1cc2ccccn2c1C(=O)c1ccc([N+](=O)[O-])o1	99*	-0.98	nt	-64	-1	nt
Cc1cc(C(=O)C(=O)N(C)C)c(C)n1-c1ccc([N+](=O)[O-])cc1	26	nt	87	11	2	93
CN(C)c1ccc(N/C=C/C(=O)C(C)(C)C)cc1	54*	0.041	66	61	-1	67
O=C1/C(=C/c2cccnc2)Sc2ccccc21	83*	-4.5*	56	50	0	62
O=C(Nc1c(C(=O)N2CCOCC2)cnn1-c1ccccc1Cl)c1ccco1	-5	0.91	85	-400	0	92
CCC(C(=O)NCc1ccccc1OC)n1nc(C)n2c(cc3occc32)c1=O (centres undefined)	-1	0.8	110	-61	0	98
O=[N+]([O-])CC(=Nc1ccc(Cl)cc1)N/N=C\c1oc(O)c2ccccc12	-7	-0.8	84	33	3	90
NC(CO)(CO)COCc1ccccc1	-9	0.63	nt	nt	-1	nt
CCc1ccc(-c2cc(C(F)(F)F)n3nc(C(=O)Nc4c(C)nn(Cc5ccc(F)cc5)c4C)cc3n2)s1	64*	-0.82	72	-23	-9	59
CC(C)(C)CC(C)(C)NC(=S)N1CCN(Cc2ccc3c(c2)OCO3)CC1	82*	0.56	nt	-45	-8	nt
